Data: PubChem BioAssay (Tox21)
Inconclusive results are not listed. Activity calls are given as the source filed them. Unless noted, calls come from the whole dose curve; as a rule, active = well fitted curve in the direction sought with a large enough effect in the repeat runs; inconclusive = weak or mixed curves; inactive = no such curve, though single readings can be large; an effect the other way counts as inactive or inconclusive.

How the values were obtained:
[1] = molecular target: Aryl hydrocarbon receptor (Homo sapiens) (UniProt P35869); test: qHTS assay to identify small molecule that activate the aryl hydrocarbon receptor (AhR) signaling pathway (AID 743085); conditions: HepG2 AhR-luc (HG2L7.5c1), luciferase, 24 h; series mostly up to 70.3 µM; note: nearly all actives have a fitted effect of over 15% in size; note: potency is the fitted concentration of half-maximal effect;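 for activation: HG2L7.5c1 human HepG2 liver cells with stably integrated DRE-driven firefly reporter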
Procedure, shortened: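 Cell line HG2L7.5c1 (human hepatoma, 20× DRE-luc). Plated, 5 h 37C, compound/DMSO added, 24 h 37C. CellTiter-Fluor 30 min 37C → fluorescence; then ONE-Glo 30 min RT → luminescence.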

[2] = molecular target: Peroxisome proliferator-activated receptor gamma (Homo sapiens) (UniProt P37231); test: qHTS assay to identify small molecule agonists of the peroxisome proliferator-activated receptor gamma (PPARg) signaling pathway (AID 743094; active = well fitted activation curve with a large enough effect in the signal ratio in the repeat runs, not every such curve was filed as active; the % refers to the signal ratio); conditions: HEK293H PPARg-UAS-bla, beta-lactamase FRET ratio, 17 h; series mostly up to 57 µM
Procedure, shortened: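 HEK293H PPARg-bla cells, 5 h settle at 37C/5% CO2; compound (DMSO) 17 h, 37C; B/G FRET substrate 1 h RT; fluorescence intensity read-out. qHTS format.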

[3] = molecular target: Peroxisome proliferator-activated receptor gamma (Homo sapiens) (UniProt P37231); test: qHTS assay to identify small molecule antagonists of the peroxisome proliferator-activated receptor gamma (PPARg) signaling pathway (AID 743191; calls by dose curve; note: nearly all actives have a fitted effect of over 30% in size); conditions: HEK293H PPARg-UAS-bla, beta-lactamase ratio, antagonist, 17 h; series mostly up to 62.6 µM
Procedure, shortened: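 GeneBLAzer PPARg UAS-bla HEK293H cells carrying a UAS-driven beta-lactamase reporter were plated at 3000 cells/well, preincubated 5 h at 37C, then given compound for 17 h at 37C; LiveBLAzer B/G FRET substrate was read after 1 h at room temperature.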

[4] = qHTS assay for small molecule agonists of the antioxidant response element (ARE) signaling pathway (AID 743202; active = well fitted activation curve with a large enough effect in the signal ratio in the repeat runs, not every such curve was filed as active; the % refers to the signal ratio; note: potency is the fitted concentration of half-maximal effect); conditions: HepG2 ARE-bla reporter, beta-lactamase FRET, 16 h; series mostly up to 73.3 µM
Procedure, shortened: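 Following a 16 h, 37 C exposure of reporter HepG2 cells (ARE-driven beta-lactamase, 2,000 cells/well) to compounds, FRET substrate was applied for 2 h at room temperature and fluorescence intensity recorded.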

[5] = qHTS assay for small molecule agonists of the antioxidant response element (ARE) signaling pathway - cell viability counter screen (AID 743203; calls by dose curve; note: nearly all actives have a fitted effect of over 55% in size); conditions: ARE-bla HepG2 viability, CellTiter-Glo luminescence, 16 h; series mostly up to 73.3 µM
Procedure, shortened: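 Luminescence read-out (CellTiter-Glo, 30 min at room temperature) measured cell viability in the same wells as the ARE beta-lactamase reporter. HepG2 ARE-bla cells were treated with compounds for 16 hrs at 37C/5% CO2.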

[6] = qHTS assay for small molecule activators of the heat shock response signaling pathway - cell viability counter screen (AID 743209); conditions: HSE-bla HeLa viability, CellTiter-Glo luminescence, 5 h; series mostly up to 62.6 µM; note: nearly all actives have a fitted effect of over 50% in size
Procedure, shortened: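 HSE-bla HeLa; 1500 cells/well; overnight 37 C, 5% CO2; compound 5 h 37 C; LiveBLAzer B/G substrate 2.5 h RT; CellTiter-Glo 30 min RT; luminescence.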

[7] = qHTS assay for small molecule activators of the heat shock response signaling pathway (AID 743210; active = well fitted activation curve with a large enough effect in the signal ratio in the repeat runs, with a control signal flat, not every such curve was filed as active; the % refers to the signal ratio); conditions: HeLa HSE-bla reporter, beta-lactamase ratio, 5 h; series mostly up to 62.6 µM
Procedure, shortened: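 Heat shock element–beta-lactamase HeLa reporter cells; qHTS with compounds for 5 h at 37 C; detection by FRET substrate fluorescence after 2.5 h at RT.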

[8] = qHTS assay to identify small molecule agonists of the peroxisome proliferator-activated receptor delta (PPARd) signaling pathway - cell viability counter screen (AID 743211); conditions: PPARd-bla HEK293H viability, CellTiter-Glo luminescence, 17 h; series mostly up to 62.6 µM; note: nearly all actives have a fitted effect of over 55% in size
Procedure, shortened: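 HEK293H PPARd-bla, 3000 cells/well; 5 h preincubation 37C/5% CO2; cpd in DMSO, 17 h 37C; B/G FRET substrate 2 h RT; CellTiter-Glo 30 min RT, luminescence.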

[9] = qHTS assay to identify small molecule antagonists of the peroxisome proliferator-activated receptor gamma (PPARg) signaling pathway - cell viability counter screen (AID 743194); conditions: PPARg-bla HEK293H viability, CellTiter-Glo luminescence, 17 h; Potency: co-treated with 50 nM rosiglitazone; series mostly up to 62.6 µM; note: nearly all actives have a fitted effect of over 55% in size
Procedure, shortened: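 PPARg-UAS-bla HEK293H cells were plated, rested 5 h at 37 C, then treated with compounds plus rosiglitazone (50 nM final) for 17 h at 37 C; viability was then read by CellTiter-Glo luminescence after 30 min at room temperature.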

[10] = qHTS assay to identify small molecule that activate the aryl hydrocarbon receptor (AhR) signaling pathway - cell viability counter screen (AID 743086); conditions: HepG2-AhR-luc viability, CellTiter-Fluor, 24 h; series mostly up to 70.3 µM;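 note: HepG2 liver cells carrying the AhR DRE luciferase reporter; nearly all actives have a fitted effect of over 45% in size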
Procedure, shortened: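 HepG2-AhR-luc (HG2L7.5c1) cells, 4000/well, were preincubated 5 h at 37C, exposed to compound in qHTS format for 24 hr at 37C, then given CellTiter-Fluor for 30 min; viability was read as fluorescence in the reporter wells.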
% is set by controls: 0 for no effect and ±100 for the full control effect.

Chain of Peroxisome proliferator-activated receptor gamma (Homo sapiens) (P37231 whole entry, looked up): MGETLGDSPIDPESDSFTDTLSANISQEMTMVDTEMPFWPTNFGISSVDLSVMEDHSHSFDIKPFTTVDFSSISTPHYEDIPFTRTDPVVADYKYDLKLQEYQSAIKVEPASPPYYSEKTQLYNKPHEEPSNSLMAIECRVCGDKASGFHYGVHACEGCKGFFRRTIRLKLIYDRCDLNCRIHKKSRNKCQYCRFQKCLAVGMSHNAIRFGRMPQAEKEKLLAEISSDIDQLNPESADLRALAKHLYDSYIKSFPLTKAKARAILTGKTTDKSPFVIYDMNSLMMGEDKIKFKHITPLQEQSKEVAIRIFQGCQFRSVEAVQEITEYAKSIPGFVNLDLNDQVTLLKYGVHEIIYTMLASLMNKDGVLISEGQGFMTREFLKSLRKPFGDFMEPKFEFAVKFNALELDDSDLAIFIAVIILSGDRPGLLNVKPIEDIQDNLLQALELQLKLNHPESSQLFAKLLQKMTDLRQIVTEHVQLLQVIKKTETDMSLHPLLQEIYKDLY
Chain of Aryl hydrocarbon receptor (Homo sapiens) (P35869 whole entry, looked up): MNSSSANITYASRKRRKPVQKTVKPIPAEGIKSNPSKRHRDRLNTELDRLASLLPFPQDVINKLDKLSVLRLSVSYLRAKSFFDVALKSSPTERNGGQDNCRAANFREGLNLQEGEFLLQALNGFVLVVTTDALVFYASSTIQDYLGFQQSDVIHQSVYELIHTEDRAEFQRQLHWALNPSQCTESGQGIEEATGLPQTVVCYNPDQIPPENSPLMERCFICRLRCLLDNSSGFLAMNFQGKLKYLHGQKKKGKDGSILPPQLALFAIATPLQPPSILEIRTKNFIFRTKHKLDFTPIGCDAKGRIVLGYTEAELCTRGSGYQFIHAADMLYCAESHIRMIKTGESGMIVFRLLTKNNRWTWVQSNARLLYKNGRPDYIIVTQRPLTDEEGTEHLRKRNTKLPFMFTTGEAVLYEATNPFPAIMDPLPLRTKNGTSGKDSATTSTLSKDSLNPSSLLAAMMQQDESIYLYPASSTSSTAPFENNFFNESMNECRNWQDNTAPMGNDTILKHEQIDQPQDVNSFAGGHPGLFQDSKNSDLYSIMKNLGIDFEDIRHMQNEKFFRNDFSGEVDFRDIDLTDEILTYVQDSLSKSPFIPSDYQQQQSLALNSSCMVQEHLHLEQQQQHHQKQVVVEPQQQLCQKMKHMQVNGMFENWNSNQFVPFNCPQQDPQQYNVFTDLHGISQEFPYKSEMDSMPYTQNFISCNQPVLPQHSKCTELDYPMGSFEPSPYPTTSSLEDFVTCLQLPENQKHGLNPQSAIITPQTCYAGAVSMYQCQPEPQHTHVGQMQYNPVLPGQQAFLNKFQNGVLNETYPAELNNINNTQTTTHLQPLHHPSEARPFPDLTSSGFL

N#CN=C1SCCN1Cc1ccc(Cl)nc1
inactive: Potency [1] | outcome [2] | Potency [3] | Potency [4] | Potency [5] | Potency [6] | Potency [7] | Potency [8]

CCN(CCO)CCn1c(Cc2ccccc2)nc2c1c(=O)n(C)c(=O)n2C
inactive: Potency [1] | outcome [2] | Potency [3] | Potency [9] | Potency [4] | Potency [5] | Potency [6] | Potency [7] | Potency [8]

Oc1ccc2c3c1O[C@H]1[C@@H](O)C=C[C@H]4[C@@H](C2)NCC[C@@]341
inactive: Potency [1] | Potency [10] | Potency [9] | Potency [5] | Potency [6]

COc1cc(CC(C)N)cc(OC)c1OC (configuration not stated)
inactive: Potency [1] | Potency [10] | Potency [3] | Potency [9] | Potency [4] | Potency [5] | Potency [6] | Potency [7] | Potency [8]

Cn1c(N)nc2c3cccnc3ccc21
inactive: outcome [2] | Potency [9] | Potency [4] | Potency [5] | Potency [6] | Potency [7] | Potency [8]
active: Potency [1] 4.61 µM

C#CC(C)(C)O
inactive: Potency [1] | Potency [10] | Potency [9] | Potency [4] | Potency [5] | Potency [6] | Potency [7] | Potency [8]

CC(Cc1ccccc1)NCCn1cnc2c1c(=O)n(C)c(=O)n2C (configuration not stated)
inactive: Potency [1] | outcome [2] | Potency [3] | Potency [9] | Potency [4] | Potency [5] | Potency [6] | Potency [7] | Potency [8]

O=C(Cl)/C=C/C(=O)Cl
inactive: Potency [1] | Potency [10] | Potency [9] | Potency [5] | Potency [6] | Potency [7] | Potency [8]
active: Potency [4] 22 µM

Brc1c(Br)c(Br)c(Br)c(Br)c1Br
inactive: activation [1] -0.623% [at 8.47 µM] | viability change, negative = cytotoxic [10] 2.59% [at 8.47 µM] | activation [4] -11.1% [at 8.36 µM] | viability change, negative = cytotoxic [5] -9.94% [at 8.36 µM] | activity change, negative = cytotoxicity [6] -1.06% [at 5.95 µM] | activation [7] -1.19% [at 5.95 µM] | activity change, negative = cytotoxicity [8] 3.57% [at 5.95 µM]

CC[C@H](O)C(C[C@H](C)N(C)C)(c1ccccc1)c1ccccc1
inactive: Potency [1] | outcome [2] | Potency [9] | Potency [5] | Potency [6] | Potency [7] | Potency [8]

CCCCCCC(=O)CCCCCC/C=C/C[C@@H](O)[C@H](O)[C@@](N)(CO)C(=O)O
inactive: Potency [1] | Potency [10] | outcome [2] | Potency [5] | Potency [6] | Potency [7] | Potency [8]

CC(C)(C)NC[C@H](O)c1ccc(O)cc1Cl
inactive: Potency [10] | outcome [2] | Potency [3] | Potency [9] | Potency [4] | Potency [5] | Potency [6] | Potency [7] | Potency [8]

N[C@@H](Cc1ccc(Oc2cc(I)c(O)c(I)c2)c(I)c1)C(=O)O
inactive: Potency [1] | Potency [10] | Potency [9] | Potency [4] | Potency [5] | Potency [6] | Potency [7] | Potency [8]

CC(C)[N+](C)(CCC(C(N)=O)(c1ccccc1)c1ccccc1)C(C)C
inactive: Potency [1] | Potency [10] | outcome [2] | Potency [5] | Potency [6] | Potency [7] | Potency [8]

O=C(NC(O)C(Cl)(Cl)Cl)NC(O)C(Cl)(Cl)Cl (configuration not stated)
inactive: Potency [1] | Potency [10] | Potency [9] | Potency [4] | Potency [5] | Potency [6] | Potency [7] | Potency [8]

Cc1ccc(S(=O)(=O)N[C@@H](CCCCN)C(=O)CCl)cc1
inactive: Potency [1] | Potency [3] | Potency [4] | Potency [5] | Potency [6] | Potency [8]

CNC(=O)O/N=C(/CSC)C(C)(C)C
inactive: Potency [10] | outcome [2] | Potency [3] | Potency [9] | Potency [4] | Potency [5] | Potency [6] | Potency [7] | Potency [8]

NC1(c2ccccc2)CCCCC1
inactive: Potency [1] | Potency [10] | Potency [3] | Potency [9] | Potency [4] | Potency [5] | Potency [6] | Potency [7] | Potency [8]

CCN[C@H](C)Cc1cccc(C(F)(F)F)c1
inactive: Potency [1] | outcome [2] | Potency [3] | Potency [9] | Potency [5] | Potency [6] | Potency [7] | Potency [8]

CCCC(C)C1(CC)C(=O)N=C(S)NC1=O (configuration not stated)
inactive: Potency [1] | Potency [10] | Potency [4] | Potency [5] | Potency [6] | Potency [7] | Potency [8]

Cc1ccc2cc(C)ccc2c1
inactive: Potency [1] | outcome [2] | Potency [3] | Potency [9] | Potency [4] | Potency [5] | Potency [6] | Potency [7] | Potency [8]

CC[C@@H](CO)NC(=O)[C@@H]1C=C2c3cccc4[nH]cc(c34)C[C@H]2N(C)C1
inactive: Potency [1] | Potency [10] | Potency [9] | Potency [4] | Potency [5] | Potency [6] | Potency [8]
